Bioassay records (PubChem)
Marburg entry inh = inhibitors of Marburg virus binding or cell entry; Marburg virus pseudotyped entry inhibition, cell reporter; Potency, µM (highest dose often 37.8 µM), inactives show at the highest dose activity change, negative = inhibition, usual class: inhibitors; 300,000 compounds, 1.8% hits; AID 540276; calls by dose curve; tested in HEK293 cells; also: potency is read from the fitted curve at half-maximal effect
Vaccinia Venus = inhibitors of vaccinia virus (Venus reporter). Vaccinia virus Venus reporter expression, fluorescence. Potency, µM (highest dose often 36.5 µM), inactives show at the highest dose activity change, negative = inhibition, hits mostly inhibitors. 330,000 compounds, 0.46% hits; calls by dose curve; tested in A549 cells; also: potency is read from the fitted curve at half-maximal effect; nearly all actives have a fitted effect of over 30% in size
HCMV antiviral = blocks human cytomegalovirus replication; HFF cells, HCMV-luciferase reporter, 72 h; active compounds read low; activity change, negative = inhibition, % at 57.5 µM; 410,000 compounds, 4.5% hits; AID 1259415; in the data active = activity change below about -60%; inconclusive = no clear call, values can overlap the other calls; inactive = above about -39%
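Compounds were evaluated in HFFs infected with an HCMV luciferase reporter virus (MOI 1 PFU/cell). Luciferase in lysates collected 72 h post infection served as the replication measure.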
VACV mCherry inh = vaccinia inhibition (mCherry reporter); Potency, µM (titrated, usually from 36.5 µM), without a hit: top-dose activity change, negative = inhibition, hits mostly inhibitors; AID 720579; Vaccinia virus mCherry reporter infection, fluorescence; 310,000 compounds, 0.63% hits; calls by dose curve; tested in A549 cells; also: potency is read from the fitted curve at half-maximal effect; nearly all actives have a fitted effect of over 35% in size
LASV entry inh = Lassa virus entry inhibition; Potency, µM (series often up to 37.9 µM), for the others: at the top dose activity change, negative = inhibition, most hits filed as inhibitors; Lassa virus pseudotype entry inhibition, cell reporter; 300,000 compounds, 1.2% hits; calls by dose curve; tested in HEK293 cells; also: potency is read from the fitted curve at half-maximal effect; nearly all actives have a fitted effect of over 50% in size
HCV inhibitor = inhibitors of hepatitis C virus infection. Huh7.5.1 HCVcc-Cre infection, luciferase reporter, 44 h. Potency, µM (highest dose often 41.8 µM), for the others: at the top dose activity change, negative = inhibition, hits mostly inhibitors. 340,000 compounds, 3.4% hits. AID 651820; active = well fitted inhibition curve with a large enough effect; inconclusive = small, poorly fitted or top-dose-only effect, or another doubt; inactive = no such curve, though single readings can be large or run the other way; also: potency is read from the fitted curve at half-maximal effect
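Antiviral activity was scored by luciferase reporter output from cells infected with HCVcc-Cre (~0.5 moi) in presence of compound, 44 h infection period, cells seeded 1,000/well 4 h prior.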
An asterisk follows results filed as active; i = inactive; ? = inconclusive; / = no result shown; [ ] = another dose, or the depositor's remark. In the library only some 7.8% were active in any assay of this set; here they are far more common. % is scaled to controls: 0 for no effect and ±100 for the full control effect.

SMILES	Marburg entry inh	Vaccinia Venus	HCMV antiviral	VACV mCherry inh	LASV entry inh	HCV inhibitor
COc1cccc(-c2onc3ccc(C(C)=O)cc23)c1	/	/	-70.0*	/	/	?
CC(CCN1CCCc2nc(C)c(C)cc21)=NO[C@H](C)c1cn([C@@H]2COC[C@@H]2O)nn1	7.3%[14.2 µM]	/	/	/	?	/
CCOc1ccc(Br)cc1S(=O)(=O)Nc1cccc(S(=O)(=O)NC2=NCCC2)c1	/	/	-6.2	/	/	0.5%
CNC(=O)Oc1cccc(-c2cn3cc(OC(=O)NC)ccc3n2)c1	?	-10.1%	30.2	-20.6%	?	-21.0%
O=C1CC(c2ccc3c(c2)OCO3)C2=C(CCCC2=O)N1 (centres undefined)	-1.2%[46.1 µM]	-9.9%	-8.6	/	-14.4%	20.6%
Cc1cn(CC(=O)NCCc2ccccn2)c(=O)[nH]c1=O	/	3.2%	13.0	i	/	2.82µM*
Cc1ccc(NC(=O)CSc2cn(CC(=O)N3CCCC3)c3ccccc23)cc1Cl	/	-16.4%	-37.3	i	0.7%[46.1 µM]	/
Clc1ccc2nc[nH]c2c1	/	-7.2%	/	i	/	/
Cc1cccc(C)c1NC(=O)CSc1nc2ccccc2c(=O)[nH]1	2.3%	/	35.3	/	-5.0%	?
CN(C)CCNC(=O)c1cccc(-c2cnc3c(NC=O)cc(-c4ccc(C(=O)N5CCOCC5)cc4)cn23)c1	/	3.8%	-64.4*	53.3%	/	/
CCCSc1nc2c(c(=O)[nH]1)C(c1ccc(O)c(OCC)c1)CC(=O)N2 (centres undefined)	?	-4.3%	29.7	i	11.6%[46.1 µM]	/
CC(C)CCNC(=O)C(c1ccc(O)cc1)N(Cc1cccs1)C(=O)C1COc2ccccc2O1 (centres undefined)	?	28.2µM*	-93.6*	11.2µM*	16.4µM*	12.6µM*
CCOC(=O)c1ccc(N2C(=O)c3[nH]nc(-c4ccccc4)c3C2c2ccc(CC)cc2)cc1 (centres undefined)	?	?	-104.6*	?	?	/
Cc1cccn2c(CNCC3OCCc4ccccc43)c(C(=O)N3CCCCC3)nc12 (centres undefined)	10µM*	8.6%	?	i	-38.3%	8.8%
CC(=O)CC1(OC(C)=O)C(=O)N(C)c2ccccc21 (centres undefined)	?	-16.0%	-64.3*	-13.6%	-29.2%[46.1 µM]	5.0%
O=C(NCCc1ccc(Cl)cc1)c1cccn1-c1nnc(N2CCCC2)s1	/	-10.3%	0.0	-16.2%	3.7%[46.1 µM]	/
CCc1nc(Nc2ccncc2)c2oc3ccccc3c2n1	?	?	-104.8*	?	-13.0%	?
CCOc1ccc(NC(=O)c2cccc(OC(=S)N3CCOCC3)c2)cc1	-18.2%[46.1 µM]	-17.1%	-67.8*	-16.3%	-0.4%	-6.6%
O=S(=O)(c1ccc(SCc2ccccc2)nc1)N1CCCC1	/	/	-39.6	/	/	?
Cc1nn2c(=O)cc(COC(=O)c3cccc(NC(=O)c4ccc(F)cc4)c3)nc2s1	/	-15.8%	-25.1	-13.3%	?	/
O=C1N/C(=C\c2ccc(O)cc2)C(=O)c2ccccc21	?	/	/	/	?	11.2µM*
CCOc1cc(/C=N/NC(N)=O)cc(Br)c1OCC(=O)Nc1cccc2ccccc12	-16.6%	-11.5%	37.2	/	-21.5%	17.8µM*
COc1ccc2cc3c(N)nn(C(=O)c4cccc([N+](=O)[O-])c4)c3nc2c1	?	-12.4%	-85.5*	-21.6%	?	-12.3%
CCCC(=O)Nc1nc2ccc(NC(=O)c3ccc(Br)o3)cc2s1	?	?	20.1	/	-22.2%	7.94µM*
N#CCSc1nc(-c2ccccc2)cs1	2.2%	?	-62.6*	/	14.9%	14.2%
SMILES	Marburg entry inh	Vaccinia Venus	HCMV antiviral	VACV mCherry inh	LASV entry inh	HCV inhibitor
C=CCOc1ccc([C@H]2/C(=C(/O)c3ccc(F)cc3)C(=O)C(=O)N2CCCN(C)C)cc1	21.4%	/	/	/	/	/
COc1ccccc1-c1nn(CCC(=O)Nc2ccccc2)c2nc(C)cc(C)c12	-0.5%[46.1 µM]	-16.7%	4.7	-23.9%	-27.5%[46.1 µM]	/
CCc1ccc(OCc2ccc(C(=O)NCc3ccccn3)o2)cc1	?	-2.2%	81.2	/	4.3%	0.7%
C/C(=N\Nc1nc2ccccc2s1)c1ccc(Br)s1	?	-10.2%	-19.6	-19.2%	?	11.2µM*
CC(C)Cn1c(-c2ccc(S(=O)(=O)N3CCCC3)cc2)csc1=Nc1ccccc1	-27.9%[46.1 µM]	-1.1%	-36.5	-13.2%	?	/
CC(=O)N1c2ccc(S(=O)(=O)N3CCN(c4ccc(C)cc4C)CC3)cc2CC1C (centres undefined)	/	-26.9%	?	?	-10.2%[46.1 µM]	/
O=C1Cc2c([nH]c3ccc(Br)cc23)-c2ccccc2N1	?	?	-75.2*	?	?	?
O=C(c1ccccc1)c1ccc(OCCn2cnc3ccccc3c2=O)cc1	-14.0%	-24.9%	33.3	-29.8%	25.1µM*	-20.5%
O=C(Nc1ccc(Br)cc1)c1cccc(OC(=S)N2CCOCC2)c1	?	-14.8%	-76.8*	i	?	8.91µM*
O=C(O)c1ccc(Nc2nc(-c3ccc([N+](=O)[O-])cc3)nc3ccccc23)cc1	/	-16.8%	23.5	-5.7%	/	14.1%
O=C(NCC1Cc2cccc(-c3nccs3)c2O1)c1ccnc(Cl)c1 (centres undefined)	/	-24.9%	/	-9.6%	/	/
O=c1c(-c2cc(-c3ccc(F)cc3)nc3c2COc2ccc(Cl)cc2-3)coc2ccc(F)cc12	-5.9%[46.1 µM]	-3.5%[7.34 µM]	-21.4	-13.6%[7.34 µM]	-10.0%[46.1 µM]	/
CCOC(=O)CCN1C(=O)[C@@H]2[C@H]3[C@H](O)[C@H](O)CC(=NNC(=O)OCc4ccc(OC)cc4)[C@H]3CC[C@H]2C1=O	22.5%[14.2 µM]	/	/	/	0.168µM*	/
O=C(Nc1ccc2nsnc2c1)c1ccc2c(c1)OCO2	?	/	139.6	/	11.6µM*	1.6%
CCn1c(SCC(=O)Nc2ccc(F)cc2)nc2ccccc2c1=O	/	/	-69.1*	/	/	-19.0%
CCC[C@H]1[C@@H](NS(=O)(=O)Cc2ccccc2)CC[C@@]23CCCN2C(=O)CCC[C@@H]13	/	/	-1.7	/	/	/
OC1c2cc(Br)ccc2N=C2CCCN21 (centres undefined)	/	/	-99.8*	/	/	?
COc1cc2c(cc1OC)C(C)N(C(=O)c1cc3c(s1)-c1ccccc1OC3)CC2 (centres undefined)	1.0%	14.0%	-20.0	6.3%	-9.0%	11.2µM*
